Sampled rows, rich in hits. Any-hit rate of the full collection: about 4%.
697 NFkB inh: inhibitors of the PMA/ionomycin-induced NF-kB reporter in 697 B cells; 697 B-cell NF-kB luciferase reporter, 16 h; inhibition, % at 4 µM; 330,000 tested, 0.33% active; in the data active = inhibition above about 35%
Beta apoptosis: blocks beta cell apoptosis. AID 435005. protection from apoptosis, % (no concentration beside the values). INS-1E cytokine-induced death, ATP luminescence, 48 h; percent of positive-control rescue, neutral wells zero. 300,000 tested, 0.8% active;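 active = Every replicate reaches about 75%, or at least half do and their mean reaches it too, limit read from the data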;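 note: 0% = cytokine-treated negative control wells and 100% = positive control rescue; higher means more ATP so stronger rescue from cytokine killing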
Mdm2 MdmX PPI: disrupts the human Mdm2-MdmX interaction | AID 485346 | SaOS-2 split-luciferase Mdm2/MdmX complementation, luminescence | inhibition, % at 8 µM | 330,000 tested, 3% active | O15151+Q00987;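 active = inhibition of at least 50% at 8 µM in the primary screen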
Jurkat NFkB inh: inhibitors of the PMA/ionomycin-induced NF-kB reporter in Jurkat cells. inhibition, % at 4 µM. 330,000 tested, 0.53% active. PMA/ionomycin-induced NF-kB luciferase reporter, luminescence; in the data active = inhibition above about 50%
Gli-Sufu antag: blocks Gli-Sufu signaling in a luciferase reporter; 340,000 tested, 0.74% active; AID 588413; inhibition, % at 5 µM; Sufu-KO-LIGHT fibroblasts, Gli luciferase reporter luminescence;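 active = inhibition above about 55%, limit read from the data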;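 note: 0% = DMSO-treated cells and 100% = wells with medium but no cells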
Mdm2 MdmX conf: confirmation of human Mdm2/MdmX interaction inhibitors. shares compounds with Mdm2 MdmX PPI. Mdm2-MdmX binding, luminescent assay. inhibition, % at 8 µM. 10,000 tested, 55% active. AID 489028; in the data active = inhibition above about 40%
FLuc counter: inhibits full-length luciferase, flagging false Mdm2/MdmX hits; 6,200 tested, 77% active; inhibition, % at 8 µM; SaOS-2 full-length luciferase counterscreen, luminescence; shares compounds with Mdm2 MdmX PPI; AID 504607;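 active = mean inhibition at 8 µM reaching about 37%, which flags the compound as non-specific, limit read from the data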;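 note: p53-null SaOS-2 cells with luciferase driven by a doxycycline-inducible promoter; compound on cells about two nights before reading with doxycycline added after day one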
Starred values were filed as active, the others as inactive.

Screening CCOc1ccc(OCC)c(NC(=O)c2nnn(CC(=O)Nc3cc(C)cc(C)c3)c2N)c1 returned 697 NFkB inh 9, Beta apoptosis 10, Mdm2 MdmX PPI 58*, Jurkat NFkB inh 5, Gli-Sufu antag 0 and Mdm2 MdmX conf 8.
Cc1ccc(/C(N)=N/OC(=O)N2CCOCC2)cc1 was read as 697 NFkB inh -21, Mdm2 MdmX PPI 95*, Jurkat NFkB inh -1, Gli-Sufu antag -12, Mdm2 MdmX conf 51* and FLuc counter 126*.
Cc1nnc(NC(=O)c2sc3ccccc3c2Cl)s1 was read as 697 NFkB inh -156, Beta apoptosis -1, Mdm2 MdmX PPI -128, Jurkat NFkB inh -65 and Gli-Sufu antag -56.
For Cc1ccccc1-c1nc(CN2CCC(C(=O)NCCCN3CCCC(C)C3)CC2)c(C)o1 (centres undefined) the results were 697 NFkB inh -3, Beta apoptosis 4, Mdm2 MdmX PPI 96*, Jurkat NFkB inh 24, Gli-Sufu antag 2, Mdm2 MdmX conf 70* and FLuc counter 43*.
Screening COc1ccc(C(=O)O/N=C(\N)Cc2ccc([N+](=O)[O-])cc2)c(OC)c1 returned 697 NFkB inh -34, Beta apoptosis 5, Mdm2 MdmX PPI 86*, Jurkat NFkB inh 3, Gli-Sufu antag 12, Mdm2 MdmX conf 68* and FLuc counter 90*.
For Cc1nn(Cc2ccc(Cl)cc2Cl)c(Cl)c1/C=N/NC(=O)CNc1cccc(C(F)(F)F)c1 the results were 697 NFkB inh 24, Beta apoptosis 20, Mdm2 MdmX PPI 84*, Jurkat NFkB inh 24 and Mdm2 MdmX conf -1.
Cc1ccc(-c2nn3c(-c4ccco4)nnc3c3ccccc23)cc1S(=O)(=O)NCC1CCCO1 (centres undefined) was read as 697 NFkB inh 13, Beta apoptosis 24, Mdm2 MdmX PPI 53*, Jurkat NFkB inh 9, Gli-Sufu antag 29, Mdm2 MdmX conf 39 and FLuc counter 68*.
For C[C@H](CO)N1C[C@H](C)[C@@H](CN(C)S(=O)(=O)c2cccs2)Oc2c(NC(=O)Nc3ccccc3)cccc2C1=O the results were 697 NFkB inh 12, Beta apoptosis -3, Mdm2 MdmX PPI 23, Jurkat NFkB inh -6 and Gli-Sufu antag -7.
Screening Cc1ccc(C(=O)Nc2ccc(NC(=O)c3cccs3)cc2)cc1[N+](=O)[O-] returned 697 NFkB inh 0, Beta apoptosis 5, Mdm2 MdmX PPI 87*, Jurkat NFkB inh 3, Gli-Sufu antag 6, Mdm2 MdmX conf 24 and FLuc counter 107*.
For Cc1ccc(-c2nc(CS(=O)CC(=O)NCCN3CCCCC3C)c(C)o2)cc1 (centres undefined) the results were 697 NFkB inh -2, Beta apoptosis -9, Mdm2 MdmX PPI 23, Jurkat NFkB inh 3 and Gli-Sufu antag 12.
For COc1cccc(-c2cc(C(F)(F)F)n3ncc(C(=O)N4CCc5ccccc5C4)c3n2)c1 the results were 697 NFkB inh -7, Beta apoptosis 0, Mdm2 MdmX PPI 17, Jurkat NFkB inh -10 and Gli-Sufu antag 17.
CC1CN(S(=O)(=O)c2ccc(NC(=O)c3cc(-c4ccccc4O)n[nH]3)cc2)CC(C)O1 (centres undefined) was read as 697 NFkB inh -30, Beta apoptosis 8, Mdm2 MdmX PPI 58*, Jurkat NFkB inh 9, Gli-Sufu antag 39 and Mdm2 MdmX conf 32.
For O=C(Nc1nnc(Cc2ccccc2)s1)Nc1ccccc1F the results were 697 NFkB inh -22, Beta apoptosis -5, Mdm2 MdmX PPI -8, Jurkat NFkB inh -13 and Gli-Sufu antag -8.
For CCc1ccc(NC(=O)COc2ccc(/C=C(/C#N)c3nc4ccccc4[nH]3)cc2OC)cc1 the results were 697 NFkB inh -3, Mdm2 MdmX PPI 100*, Jurkat NFkB inh 12, Gli-Sufu antag 3, Mdm2 MdmX conf 81* and FLuc counter 53*.
Screening CCOc1cccc2sc(N(CCCN(C)C)C(=O)c3ccc(S(=O)(=O)N(C)c4ccccc4)cc3)nc12 returned 697 NFkB inh 9, Beta apoptosis -13, Mdm2 MdmX PPI 42, Jurkat NFkB inh 7 and Gli-Sufu antag 28.
CC1(C)CC(=O)C2=C(C1)Oc1ncn(CCCO)c(=N)c1C2c1ccccc1 (centres undefined) was read as 697 NFkB inh -5, Beta apoptosis 0, Mdm2 MdmX PPI 5, Jurkat NFkB inh -6 and Gli-Sufu antag 8.
`Cc1ccc(-c2nc3cccnc3o2)cc1NC(=O)COc1ccc(Cl)cc1C` gave 697 NFkB inh -3, Beta apoptosis 64, Mdm2 MdmX PPI 85*, Jurkat NFkB inh 10, Gli-Sufu antag 4 and Mdm2 MdmX conf 19.
Screening Cc1ccc(C2CC(c3cccs3)=NN2C(=O)CSC2=NCCS2)cc1 (centres undefined) returned 697 NFkB inh -8, Beta apoptosis -9, Mdm2 MdmX PPI 55*, Jurkat NFkB inh -2, Gli-Sufu antag 17 and Mdm2 MdmX conf 28.
Screening COc1ccc(-c2csc(/C(C#N)=C\c3ccc(OC)c([N+](=O)[O-])c3)n2)cc1 returned 697 NFkB inh 11, Beta apoptosis 8, Mdm2 MdmX PPI 54*, Jurkat NFkB inh -15, Gli-Sufu antag 19 and Mdm2 MdmX conf 16.
For O=C(Nc1cccc(-c2cn3ccccc3n2)c1)c1cc2ccccc2oc1=O the results were 697 NFkB inh -88, Beta apoptosis 9, Mdm2 MdmX PPI 100*, Jurkat NFkB inh -30, Gli-Sufu antag -83 and Mdm2 MdmX conf 21.
COc1ccc(CNCCC(c2ccc(OC(C)C)cc2)c2ccccc2OC)cc1 (centres undefined) was read as 697 NFkB inh -6, Beta apoptosis inconclusive, Mdm2 MdmX PPI 97*, Jurkat NFkB inh 12, Gli-Sufu antag 19, Mdm2 MdmX conf 54* and FLuc counter 68*.
Nc1nc(SCC(=O)NC2CCCC2)[nH]c(=O)c1NC(=O)c1cccs1 was read as 697 NFkB inh -12, Beta apoptosis 2, Mdm2 MdmX PPI -1, Jurkat NFkB inh 1 and Gli-Sufu antag -13.
`O=C(NCc1ccccc1)c1nc(S(=O)(=O)Cc2ccccc2)ncc1Cl` gave 697 NFkB inh -51, Beta apoptosis -10, Mdm2 MdmX PPI 74*, Jurkat NFkB inh -6, Gli-Sufu antag 11, Mdm2 MdmX conf 67* and FLuc counter 4.
`Cc1cc(N2CCC(C)CC2)n2nc(C)c(-c3ccccc3)c2n1` gave 697 NFkB inh -31, Beta apoptosis 5, Mdm2 MdmX PPI 31, Jurkat NFkB inh -21 and Gli-Sufu antag -9.

Screens as filed in PubChem BioAssay.
